Legend:
Test in all cases: log2 ratio of Biotin-Ahx-Ub-VS probe labelling (fragment/DMSO); higher = less target engagement (more negative = stronger competition), active = hit call of the paper (q ≤ 0.05, log2 ratio ≤ -1)
Conditions in all cases: compound concentration: 200 uM; treatment time: 3 h
USP34 = USP34 (UniProt Q70CQ2)
Method in brief: (§1)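 HEK293T lysate, 495 µg per sample in Tris/CHAPS/IGEPAL buffer with protease inhibitors, was treated in triplicate with fragment at 200 µM or vehicle for 3 h and then with Biotin-Ahx-Ub-VS at 0.5 µM final for 1 h. Labelled DUBs were NeutrAvidin-enriched, digested with LysC and trypsin, and run by diaPASEF LC-MS/MS. Spectronaut label-free quantities were global-median-normalised, and values are average log2 fragment/vehicle ratios by unpaired t-test on proteins with ≥2 unique peptides.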

USP36 = biological target: T1, USP36 (UniProt Q9P275)
T1 sequence (whole entry): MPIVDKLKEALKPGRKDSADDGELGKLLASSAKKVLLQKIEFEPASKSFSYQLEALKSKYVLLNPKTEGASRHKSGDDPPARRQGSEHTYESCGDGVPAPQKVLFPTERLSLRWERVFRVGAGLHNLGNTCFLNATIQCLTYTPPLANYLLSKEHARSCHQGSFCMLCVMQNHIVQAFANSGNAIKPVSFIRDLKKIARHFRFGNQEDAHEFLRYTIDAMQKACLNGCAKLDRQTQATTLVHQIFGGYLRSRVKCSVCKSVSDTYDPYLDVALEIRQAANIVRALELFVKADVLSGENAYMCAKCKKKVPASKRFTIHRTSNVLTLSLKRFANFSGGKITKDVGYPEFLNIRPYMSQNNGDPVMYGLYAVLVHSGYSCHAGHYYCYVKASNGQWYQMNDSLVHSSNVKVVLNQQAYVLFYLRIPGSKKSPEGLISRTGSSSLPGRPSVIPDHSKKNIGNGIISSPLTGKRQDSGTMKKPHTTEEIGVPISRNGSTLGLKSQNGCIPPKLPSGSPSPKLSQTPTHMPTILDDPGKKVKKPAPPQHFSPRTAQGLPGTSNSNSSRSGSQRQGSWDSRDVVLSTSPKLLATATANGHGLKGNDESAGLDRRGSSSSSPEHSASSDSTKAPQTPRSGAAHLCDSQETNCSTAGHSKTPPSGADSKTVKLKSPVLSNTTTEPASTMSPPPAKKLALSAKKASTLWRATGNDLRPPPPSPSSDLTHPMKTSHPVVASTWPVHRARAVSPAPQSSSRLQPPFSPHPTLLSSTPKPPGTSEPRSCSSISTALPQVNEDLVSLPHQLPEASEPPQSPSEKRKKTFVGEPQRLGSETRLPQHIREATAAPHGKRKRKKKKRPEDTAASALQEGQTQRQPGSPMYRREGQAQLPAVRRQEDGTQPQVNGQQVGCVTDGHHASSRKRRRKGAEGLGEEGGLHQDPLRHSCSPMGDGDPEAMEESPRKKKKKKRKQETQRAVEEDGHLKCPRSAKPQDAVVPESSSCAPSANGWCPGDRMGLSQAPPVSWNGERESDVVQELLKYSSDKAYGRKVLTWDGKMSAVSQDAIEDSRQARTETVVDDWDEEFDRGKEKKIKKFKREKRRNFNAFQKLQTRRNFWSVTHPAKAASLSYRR
Method in brief: as §1

USP38 = biological target: T2, USP38 (UniProt Q8NB14)
T2 sequence (whole entry): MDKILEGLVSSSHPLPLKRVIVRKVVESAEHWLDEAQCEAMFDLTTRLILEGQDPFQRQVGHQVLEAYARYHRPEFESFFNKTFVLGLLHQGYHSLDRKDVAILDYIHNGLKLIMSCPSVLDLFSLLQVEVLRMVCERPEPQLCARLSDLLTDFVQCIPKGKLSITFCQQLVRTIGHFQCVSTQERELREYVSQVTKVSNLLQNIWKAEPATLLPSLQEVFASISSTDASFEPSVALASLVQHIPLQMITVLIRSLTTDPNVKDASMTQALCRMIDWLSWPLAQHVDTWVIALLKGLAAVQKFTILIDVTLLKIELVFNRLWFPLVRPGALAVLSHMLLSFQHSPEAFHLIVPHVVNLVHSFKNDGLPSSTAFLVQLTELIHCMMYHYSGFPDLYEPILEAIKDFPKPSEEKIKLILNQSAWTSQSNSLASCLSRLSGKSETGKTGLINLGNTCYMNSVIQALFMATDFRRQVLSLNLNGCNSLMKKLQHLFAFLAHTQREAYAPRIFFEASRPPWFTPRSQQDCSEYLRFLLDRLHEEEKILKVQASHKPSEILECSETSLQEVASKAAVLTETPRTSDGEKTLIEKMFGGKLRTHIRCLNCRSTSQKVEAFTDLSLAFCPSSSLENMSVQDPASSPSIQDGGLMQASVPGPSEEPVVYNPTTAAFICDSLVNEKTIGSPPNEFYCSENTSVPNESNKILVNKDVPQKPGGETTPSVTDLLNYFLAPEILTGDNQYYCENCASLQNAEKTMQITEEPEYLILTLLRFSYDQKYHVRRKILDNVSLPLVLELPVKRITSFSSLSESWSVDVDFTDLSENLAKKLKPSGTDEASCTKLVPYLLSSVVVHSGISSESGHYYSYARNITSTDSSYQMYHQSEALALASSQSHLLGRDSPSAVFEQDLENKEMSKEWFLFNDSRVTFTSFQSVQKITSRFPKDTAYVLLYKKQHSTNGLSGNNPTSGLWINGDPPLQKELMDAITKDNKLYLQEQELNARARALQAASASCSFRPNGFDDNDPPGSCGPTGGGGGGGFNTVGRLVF
Method in brief: as §1

USP39 = biological target: T3, USP39 (UniProt Q53GS9)
T3 sequence (whole entry): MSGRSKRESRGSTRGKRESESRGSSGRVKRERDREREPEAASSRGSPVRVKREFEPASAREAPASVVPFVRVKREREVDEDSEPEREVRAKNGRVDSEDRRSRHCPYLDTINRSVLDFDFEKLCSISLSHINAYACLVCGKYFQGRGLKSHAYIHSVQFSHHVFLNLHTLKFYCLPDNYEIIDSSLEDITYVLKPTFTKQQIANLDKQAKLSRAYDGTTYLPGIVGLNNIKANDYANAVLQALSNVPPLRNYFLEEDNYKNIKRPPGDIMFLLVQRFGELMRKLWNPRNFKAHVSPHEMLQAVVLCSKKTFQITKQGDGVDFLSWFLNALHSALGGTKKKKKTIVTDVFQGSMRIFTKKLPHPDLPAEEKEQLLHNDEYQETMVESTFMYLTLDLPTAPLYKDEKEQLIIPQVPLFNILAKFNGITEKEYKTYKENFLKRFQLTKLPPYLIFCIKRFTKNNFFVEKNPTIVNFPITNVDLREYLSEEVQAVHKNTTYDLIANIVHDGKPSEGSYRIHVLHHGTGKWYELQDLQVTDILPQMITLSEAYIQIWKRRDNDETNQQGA
Method in brief: as §1

USP4 = biological target: T4, USP4 (UniProt Q13107)
T4 sequence (whole entry): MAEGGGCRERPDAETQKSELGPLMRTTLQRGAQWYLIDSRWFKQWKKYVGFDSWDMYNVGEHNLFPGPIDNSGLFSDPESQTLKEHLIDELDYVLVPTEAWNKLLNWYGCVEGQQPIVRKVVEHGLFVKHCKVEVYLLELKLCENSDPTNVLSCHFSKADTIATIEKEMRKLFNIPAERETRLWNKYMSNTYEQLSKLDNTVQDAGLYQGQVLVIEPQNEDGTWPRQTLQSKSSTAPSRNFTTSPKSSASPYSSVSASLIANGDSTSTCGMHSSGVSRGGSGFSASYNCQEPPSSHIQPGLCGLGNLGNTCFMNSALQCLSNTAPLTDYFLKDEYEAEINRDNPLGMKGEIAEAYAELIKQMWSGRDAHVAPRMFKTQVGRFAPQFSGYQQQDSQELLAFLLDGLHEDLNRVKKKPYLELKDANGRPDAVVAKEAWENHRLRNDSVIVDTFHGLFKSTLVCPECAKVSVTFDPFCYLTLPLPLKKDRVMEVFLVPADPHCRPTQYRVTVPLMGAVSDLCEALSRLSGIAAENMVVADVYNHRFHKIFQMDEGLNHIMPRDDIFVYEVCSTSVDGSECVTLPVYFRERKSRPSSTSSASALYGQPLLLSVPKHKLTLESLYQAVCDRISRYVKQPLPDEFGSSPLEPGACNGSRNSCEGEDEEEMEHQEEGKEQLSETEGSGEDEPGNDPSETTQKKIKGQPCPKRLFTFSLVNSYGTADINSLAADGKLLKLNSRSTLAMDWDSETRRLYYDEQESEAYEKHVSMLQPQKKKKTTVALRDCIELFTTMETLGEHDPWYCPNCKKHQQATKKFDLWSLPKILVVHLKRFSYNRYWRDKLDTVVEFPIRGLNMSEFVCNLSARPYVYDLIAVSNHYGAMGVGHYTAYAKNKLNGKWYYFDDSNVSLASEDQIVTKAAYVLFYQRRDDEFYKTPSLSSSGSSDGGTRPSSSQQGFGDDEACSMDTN
Method in brief: as §1

Measured: log2 ratio of Biotin-Ahx-Ub-VS probe labelling

Chain of USP34 (Q70CQ2 whole entry, the tested form may be a part): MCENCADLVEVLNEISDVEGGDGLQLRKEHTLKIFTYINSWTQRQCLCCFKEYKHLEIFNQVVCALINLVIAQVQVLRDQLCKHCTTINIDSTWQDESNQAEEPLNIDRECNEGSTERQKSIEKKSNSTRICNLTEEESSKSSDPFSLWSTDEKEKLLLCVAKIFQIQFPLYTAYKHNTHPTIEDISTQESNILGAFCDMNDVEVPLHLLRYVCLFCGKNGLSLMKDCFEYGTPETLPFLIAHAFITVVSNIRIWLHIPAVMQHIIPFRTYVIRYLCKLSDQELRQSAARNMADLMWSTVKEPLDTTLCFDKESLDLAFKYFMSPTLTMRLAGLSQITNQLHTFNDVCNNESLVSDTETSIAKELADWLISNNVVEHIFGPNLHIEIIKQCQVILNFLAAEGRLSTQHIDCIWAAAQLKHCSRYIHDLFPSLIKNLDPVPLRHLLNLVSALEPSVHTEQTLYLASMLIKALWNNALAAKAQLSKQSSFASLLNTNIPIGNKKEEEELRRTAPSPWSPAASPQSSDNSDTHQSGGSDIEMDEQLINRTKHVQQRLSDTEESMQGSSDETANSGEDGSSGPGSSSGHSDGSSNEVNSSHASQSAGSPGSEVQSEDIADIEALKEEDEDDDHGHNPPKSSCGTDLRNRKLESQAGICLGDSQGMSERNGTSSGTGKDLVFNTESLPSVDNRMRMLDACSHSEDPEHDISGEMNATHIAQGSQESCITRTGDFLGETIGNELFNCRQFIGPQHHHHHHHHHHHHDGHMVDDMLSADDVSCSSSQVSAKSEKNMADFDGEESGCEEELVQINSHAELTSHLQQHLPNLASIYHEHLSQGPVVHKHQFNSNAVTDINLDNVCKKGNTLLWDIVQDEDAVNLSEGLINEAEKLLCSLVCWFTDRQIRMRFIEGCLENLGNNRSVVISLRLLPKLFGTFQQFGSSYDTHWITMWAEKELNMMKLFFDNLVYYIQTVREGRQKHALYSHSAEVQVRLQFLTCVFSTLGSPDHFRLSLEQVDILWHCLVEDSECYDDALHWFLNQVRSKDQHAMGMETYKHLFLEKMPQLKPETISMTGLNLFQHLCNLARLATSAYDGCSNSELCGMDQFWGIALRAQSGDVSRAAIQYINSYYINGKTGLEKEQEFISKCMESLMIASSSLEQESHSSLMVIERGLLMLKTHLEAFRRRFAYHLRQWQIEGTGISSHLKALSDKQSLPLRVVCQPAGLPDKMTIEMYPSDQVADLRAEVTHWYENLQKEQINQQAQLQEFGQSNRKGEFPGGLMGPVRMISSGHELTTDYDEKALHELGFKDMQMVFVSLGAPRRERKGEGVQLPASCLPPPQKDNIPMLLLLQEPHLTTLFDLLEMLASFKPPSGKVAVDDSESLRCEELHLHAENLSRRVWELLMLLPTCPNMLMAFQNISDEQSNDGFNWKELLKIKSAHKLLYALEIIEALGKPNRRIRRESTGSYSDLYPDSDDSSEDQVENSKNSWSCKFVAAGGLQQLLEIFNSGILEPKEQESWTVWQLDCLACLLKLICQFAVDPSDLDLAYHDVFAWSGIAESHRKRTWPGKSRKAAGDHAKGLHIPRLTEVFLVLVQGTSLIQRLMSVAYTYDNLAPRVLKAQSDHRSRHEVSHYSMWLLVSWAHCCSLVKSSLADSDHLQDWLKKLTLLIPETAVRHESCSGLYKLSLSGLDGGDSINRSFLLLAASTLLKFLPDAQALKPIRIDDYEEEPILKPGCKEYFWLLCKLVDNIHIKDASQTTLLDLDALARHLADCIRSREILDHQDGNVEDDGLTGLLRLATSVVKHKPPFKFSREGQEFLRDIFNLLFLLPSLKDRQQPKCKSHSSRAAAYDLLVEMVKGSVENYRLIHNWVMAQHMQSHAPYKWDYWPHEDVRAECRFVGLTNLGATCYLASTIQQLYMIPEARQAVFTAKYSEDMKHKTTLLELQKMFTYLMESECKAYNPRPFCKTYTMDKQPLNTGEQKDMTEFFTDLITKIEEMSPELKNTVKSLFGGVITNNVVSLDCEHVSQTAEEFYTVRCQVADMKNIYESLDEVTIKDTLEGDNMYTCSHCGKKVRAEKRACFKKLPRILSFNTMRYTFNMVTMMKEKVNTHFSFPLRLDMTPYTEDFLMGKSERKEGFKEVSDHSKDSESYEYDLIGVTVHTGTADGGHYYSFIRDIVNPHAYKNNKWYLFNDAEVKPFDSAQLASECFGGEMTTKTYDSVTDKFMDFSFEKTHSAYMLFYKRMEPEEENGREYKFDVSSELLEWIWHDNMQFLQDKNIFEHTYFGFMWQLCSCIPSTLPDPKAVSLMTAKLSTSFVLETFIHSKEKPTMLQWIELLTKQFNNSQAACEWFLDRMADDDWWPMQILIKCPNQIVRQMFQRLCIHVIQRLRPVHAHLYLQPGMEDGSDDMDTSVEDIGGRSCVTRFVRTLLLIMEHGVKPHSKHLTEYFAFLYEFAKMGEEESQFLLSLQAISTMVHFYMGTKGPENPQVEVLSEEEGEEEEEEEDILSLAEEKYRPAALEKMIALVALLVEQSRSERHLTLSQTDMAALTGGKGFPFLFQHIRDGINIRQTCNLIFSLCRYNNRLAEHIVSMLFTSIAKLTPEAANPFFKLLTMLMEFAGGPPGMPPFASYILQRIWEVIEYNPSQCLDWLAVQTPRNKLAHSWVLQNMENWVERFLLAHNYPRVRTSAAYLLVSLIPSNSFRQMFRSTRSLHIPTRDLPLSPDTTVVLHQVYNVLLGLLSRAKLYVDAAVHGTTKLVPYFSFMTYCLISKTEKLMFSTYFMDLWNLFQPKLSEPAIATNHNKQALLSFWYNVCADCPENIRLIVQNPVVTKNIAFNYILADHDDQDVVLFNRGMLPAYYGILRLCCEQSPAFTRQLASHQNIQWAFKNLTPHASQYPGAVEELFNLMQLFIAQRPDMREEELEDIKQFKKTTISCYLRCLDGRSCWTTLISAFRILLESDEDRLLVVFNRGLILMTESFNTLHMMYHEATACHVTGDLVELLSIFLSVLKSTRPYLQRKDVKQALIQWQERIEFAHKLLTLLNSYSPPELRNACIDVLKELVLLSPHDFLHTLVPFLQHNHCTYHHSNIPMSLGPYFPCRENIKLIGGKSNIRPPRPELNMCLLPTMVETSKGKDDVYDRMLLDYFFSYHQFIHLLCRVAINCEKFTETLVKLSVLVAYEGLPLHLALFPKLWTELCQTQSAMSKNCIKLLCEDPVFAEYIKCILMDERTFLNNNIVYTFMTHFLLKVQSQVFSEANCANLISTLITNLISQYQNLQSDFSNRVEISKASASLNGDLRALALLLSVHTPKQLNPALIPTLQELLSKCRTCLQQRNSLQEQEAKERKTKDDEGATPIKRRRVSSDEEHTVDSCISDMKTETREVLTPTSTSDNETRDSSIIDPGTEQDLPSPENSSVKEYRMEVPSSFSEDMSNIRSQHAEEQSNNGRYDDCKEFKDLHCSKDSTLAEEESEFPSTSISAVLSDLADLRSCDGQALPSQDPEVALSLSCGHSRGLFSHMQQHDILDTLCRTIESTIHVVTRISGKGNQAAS

O=C(CCl)N1CCc2ccccc2C(O)C1 (stereo not given)
inactive: USP34 -0.224 | USP36 -0.441 | USP38 -0.0535 | USP39 0.0381 | USP4 -0.274

Source: the supplement of paper PMC11732987, “Enantioselective OTUD7B fragment discovery through chemoproteomics screening and high-throughput optimisation” (Communications Chemistry, 2025)
